Active and inactive are the calls of the source.
Columns and labels:
[1] = binders of probe aFSTL3 on microarray, primary screen, stem cell growth factor project, biochemical, small-molecule microarray, fluorescence 635/667 (AID 1064); details: higher = more signal;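 also: measures binding of the biotinylated anti-FSTL3 antibody to printed compounds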
[2] = binders from COS7 lysate, DM2A8 probe, primary screen, torsin A project, cell lysate, small-molecule microarray, fluorescence 635/667 (AID 1065); details: higher = more signal, COS7 lysate expressing mutant human TOR1A
[3] = binders of probe aFGF2 on microarray, primary screen, stem cell growth factor project, biochemical, small-molecule microarray, fluorescence 635/667 (AID 1067); details: higher = more signal;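 also: measures binding of biotinylated aFGF2 protein to printed compounds on slides; z-score merges feature fluorescence and signal-to-noise across triplicate slides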
[4] = binders of probe aFGF10 on microarray, primary screen, stem cell growth factor project, biochemical, small-molecule microarray, fluorescence 635/667 (AID 1071); details: higher = more signal;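 also: score merges 667 nm spot intensity and signal to noise from triplicate slides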
[5] = biological target: Neurogenic locus notch homolog protein 2 (Homo sapiens) (UniProt Q04721); assay: Notch2 binders on small-molecule microarrays, primary screen, biochemical, small-molecule microarray, 635 nm fluorescence, stem cell growth factors (AID 1073); details: Notch2 binding, higher = more signal
[6] = biological target: Pro-neuregulin-1, membrane-bound isoform (Homo sapiens) (UniProt Q02297); assay: NRG1 binders on small-molecule microarrays, primary screen, psychiatric disease protein project, biochemical, small-molecule microarray, fluorescence 635/667 (AID 1075); details: NRG1 binding, 635 nm fluorescence, higher = more signal;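 also: score combines 667 nm spot fluorescence with signal to noise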
[7] = system: Neuregulin-1 EGF-like domain; assay: binders of neuregulin-1 EGF-like domain, primary screen, biochemical, small-molecule microarray, 635 nm fluorescence (AID 1081); details: small-molecule microarray binding, higher = more signal;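 also: binding of the protein to compounds printed on small-molecule microarray slides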
[8] = FRG1 promoter luciferase signal modulators, primary screen, FRG1 inhibition for FSHD, cell-based, C2C12 myotubes, firefly/Renilla luciferase, luminescence (AID 1084); details: higher = more signal, called active from +8 up or from −8 down
[9] = binders of probe aFST on microarray, primary screen, stem cell growth factor project, biochemical, small-molecule microarray, fluorescence 635/667 (AID 1086); details: higher = more signal;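 also: score merges 667 nm fluorescence with signal-to-noise of each printed compound spot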
[10] = binders of probe aHhip on microarray, primary screen, stem cell growth factor project, biochemical, small-molecule microarray, fluorescence 635/667 (AID 1087); details: higher = more signal;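 also: score merges spot fluorescence at 667nm with spot signal to noise ratio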
[11] = system: PRMT1 (protein arginine N-methyltransferase 1); assay: PRMT1 binders on small-molecule microarrays, primary screen, biochemical, small-molecule microarray, 635 nm fluorescence (AID 1088); details: small-molecule microarray binding, higher = more signal;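 also: binding of Prmt1 protein to compounds spotted on small-molecule microarray slides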
[12] = yeast growth modulation, basal conditions, primary screen, YJM789 clinical isolate, OD600, 24 h (AID 1089);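 also: growth of clinical yeast isolate S. cerevisiae YJM 789 seeded 1000 cells per well; test concentration not given here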; details: S. cerevisiae YJM789 growth, higher = more signal, called active from +8 up or from −8 down
[13] = fission yeast growth modulation, primary screen, strain 972, OD600, 24 h, no modulator (AID 1090);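 also: basal condition with compound alone and no growth modifier present; test concentration not given here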; details: S. pombe 972 growth, higher = more signal, called active from +8 up or from −8 down
[14] = S. cerevisiae growth modulation with rapamycin, primary screen, strain BY4716, OD600, 96 h (AID 1091); details: higher = more signal, called active from +8 up or from −8 down; also: test concentration not given here
[15] = biological target: Torsin-1A-interacting protein 2 (Homo sapiens) (UniProt Q8NFQ8); assay: LULL1 binders on small-molecule microarray, primary screen, cell lysate, human LULL1 lysate, 635/667 nm fluorescence (AID 1092); details: hLULL1 lysate binding, 635 nm fluorescence, higher = more signal;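 also: probe is lysate of COS7 cells overexpressing human LULL1; score merges per-feature 667 nm fluorescence with signal-to-noise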
[16] = E. coli growth modulation, two-sided OD650, primary screen, E. coli filamentation project, strain DRC41, 24 h (AID 1093); details: OD650, 24 h, higher = more signal, called active from +8 up or from −8 down;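 also: MC1000 strain lacking acrAB efflux and sulA so SOS filamentation is blocked; test concentration not given here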
[17] = small-molecule microarray binders of probe aLefty2, primary screen, biochemical, biotinylated probe, 635/667 nm fluorescence (AID 1094); details: higher = more signal;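 also: score merges spot fluorescence near 667 nm with spot signal-to-noise ratio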
[18] = system: Noggin (protein binding on small-molecule microarray); assay: Noggin binders on small-molecule microarray, primary screen, biochemical, 635/667 nm fluorescence (AID 1095); details: 635 nm fluorescence, higher = more signal;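 also: score merges 667 nm feature fluorescence with signal to noise over triplicate slides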
[19] = biological target: Neurogenic locus notch homolog protein 3 (Homo sapiens) (UniProt Q9UM47); assay: NOTCH3 binders on small-molecule microarray, primary screen, biochemical, 635/667 nm fluorescence (AID 1096); details: NOTCH3 binding, 635 nm fluorescence, higher = more signal
[20] = small-molecule microarray binders of probe aEGFR, primary screen, biochemical, biotinylated probe, 635/667 nm fluorescence (AID 1097); details: higher = more signal;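 also: probe is a biotinylated anti-EGFR antibody binding compounds printed on slides; score combines fluorescence near 667 nm and signal to noise of each spot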

Neurogenic locus notch homolog protein 2 (Homo sapiens), sequence (Q04721 whole entry, looked up, canonical isoform): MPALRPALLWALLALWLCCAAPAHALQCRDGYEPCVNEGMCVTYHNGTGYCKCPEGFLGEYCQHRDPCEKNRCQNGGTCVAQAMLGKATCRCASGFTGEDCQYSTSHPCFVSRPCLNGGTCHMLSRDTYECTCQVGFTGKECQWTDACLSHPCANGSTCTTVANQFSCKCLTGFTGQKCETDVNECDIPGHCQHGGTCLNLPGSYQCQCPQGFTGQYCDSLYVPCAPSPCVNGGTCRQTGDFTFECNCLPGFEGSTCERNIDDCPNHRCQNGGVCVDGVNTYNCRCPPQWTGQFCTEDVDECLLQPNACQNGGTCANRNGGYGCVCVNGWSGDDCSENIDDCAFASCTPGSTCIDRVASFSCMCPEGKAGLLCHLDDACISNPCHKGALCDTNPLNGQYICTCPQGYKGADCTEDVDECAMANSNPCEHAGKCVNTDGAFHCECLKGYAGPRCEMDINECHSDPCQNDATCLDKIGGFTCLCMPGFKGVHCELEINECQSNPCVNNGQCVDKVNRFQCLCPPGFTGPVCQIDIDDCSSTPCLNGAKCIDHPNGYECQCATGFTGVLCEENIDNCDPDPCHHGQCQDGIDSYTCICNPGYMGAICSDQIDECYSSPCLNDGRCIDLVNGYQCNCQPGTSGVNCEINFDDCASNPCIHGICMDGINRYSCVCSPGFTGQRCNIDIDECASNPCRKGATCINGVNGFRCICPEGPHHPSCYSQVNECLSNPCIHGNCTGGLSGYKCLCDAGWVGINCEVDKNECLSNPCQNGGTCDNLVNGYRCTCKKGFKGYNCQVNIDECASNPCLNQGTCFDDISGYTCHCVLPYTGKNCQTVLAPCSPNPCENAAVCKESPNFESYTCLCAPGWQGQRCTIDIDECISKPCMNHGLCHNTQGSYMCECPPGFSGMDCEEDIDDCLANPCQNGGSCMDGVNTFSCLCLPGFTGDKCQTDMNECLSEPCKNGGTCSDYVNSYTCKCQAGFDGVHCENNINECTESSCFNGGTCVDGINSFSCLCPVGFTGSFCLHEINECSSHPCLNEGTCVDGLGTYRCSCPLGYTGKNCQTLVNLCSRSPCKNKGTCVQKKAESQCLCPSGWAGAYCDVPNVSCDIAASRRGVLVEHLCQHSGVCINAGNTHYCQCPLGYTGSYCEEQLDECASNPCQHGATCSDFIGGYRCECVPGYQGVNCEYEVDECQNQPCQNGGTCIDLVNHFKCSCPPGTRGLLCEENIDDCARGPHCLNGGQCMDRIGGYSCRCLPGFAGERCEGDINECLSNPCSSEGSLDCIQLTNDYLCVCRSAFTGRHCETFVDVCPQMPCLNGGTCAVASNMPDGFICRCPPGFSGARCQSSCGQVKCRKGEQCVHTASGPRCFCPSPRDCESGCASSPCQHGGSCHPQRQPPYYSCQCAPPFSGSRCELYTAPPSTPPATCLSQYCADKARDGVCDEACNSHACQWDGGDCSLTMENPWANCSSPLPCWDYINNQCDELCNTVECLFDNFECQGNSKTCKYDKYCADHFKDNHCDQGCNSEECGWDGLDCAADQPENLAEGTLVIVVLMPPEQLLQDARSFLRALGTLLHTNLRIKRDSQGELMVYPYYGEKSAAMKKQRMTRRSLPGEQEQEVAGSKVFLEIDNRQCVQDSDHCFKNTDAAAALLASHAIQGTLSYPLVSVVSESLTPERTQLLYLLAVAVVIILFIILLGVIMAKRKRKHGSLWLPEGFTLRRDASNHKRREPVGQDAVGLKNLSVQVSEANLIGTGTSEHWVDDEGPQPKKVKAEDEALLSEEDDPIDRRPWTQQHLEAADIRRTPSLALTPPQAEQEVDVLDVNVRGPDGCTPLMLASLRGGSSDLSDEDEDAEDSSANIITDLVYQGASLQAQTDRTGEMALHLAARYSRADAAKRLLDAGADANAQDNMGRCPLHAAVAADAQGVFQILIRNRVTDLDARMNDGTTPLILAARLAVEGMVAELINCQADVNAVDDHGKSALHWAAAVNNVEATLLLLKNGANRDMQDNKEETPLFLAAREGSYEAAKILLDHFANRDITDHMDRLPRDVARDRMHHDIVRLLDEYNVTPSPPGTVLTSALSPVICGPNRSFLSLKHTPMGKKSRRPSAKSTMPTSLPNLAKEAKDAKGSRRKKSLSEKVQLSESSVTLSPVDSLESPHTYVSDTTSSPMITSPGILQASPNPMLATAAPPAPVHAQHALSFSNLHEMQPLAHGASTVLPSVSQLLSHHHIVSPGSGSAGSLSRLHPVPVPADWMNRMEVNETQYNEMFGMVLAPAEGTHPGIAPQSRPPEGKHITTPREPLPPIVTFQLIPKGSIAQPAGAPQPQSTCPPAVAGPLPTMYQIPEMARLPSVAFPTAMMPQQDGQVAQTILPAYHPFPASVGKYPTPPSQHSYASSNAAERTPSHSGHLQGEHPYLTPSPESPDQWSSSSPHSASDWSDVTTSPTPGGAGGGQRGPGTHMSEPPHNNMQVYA
Torsin-1A-interacting protein 2 (Homo sapiens), sequence (Q8NFQ8 whole entry, looked up): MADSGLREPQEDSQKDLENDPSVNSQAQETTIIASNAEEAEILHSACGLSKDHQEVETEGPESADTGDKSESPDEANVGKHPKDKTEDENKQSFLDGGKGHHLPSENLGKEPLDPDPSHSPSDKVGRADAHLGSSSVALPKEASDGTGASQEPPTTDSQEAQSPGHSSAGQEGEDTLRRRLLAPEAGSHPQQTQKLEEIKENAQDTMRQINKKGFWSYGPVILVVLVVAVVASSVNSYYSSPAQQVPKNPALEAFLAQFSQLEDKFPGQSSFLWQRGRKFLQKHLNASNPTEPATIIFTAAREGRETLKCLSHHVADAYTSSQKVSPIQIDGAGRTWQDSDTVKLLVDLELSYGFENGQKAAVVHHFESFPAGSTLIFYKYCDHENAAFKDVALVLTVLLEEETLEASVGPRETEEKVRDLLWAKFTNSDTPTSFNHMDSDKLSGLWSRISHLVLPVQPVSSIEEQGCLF
Pro-neuregulin-1, membrane-bound isoform (Homo sapiens), sequence (Q02297 whole entry, looked up, the tested form may be a part, canonical isoform): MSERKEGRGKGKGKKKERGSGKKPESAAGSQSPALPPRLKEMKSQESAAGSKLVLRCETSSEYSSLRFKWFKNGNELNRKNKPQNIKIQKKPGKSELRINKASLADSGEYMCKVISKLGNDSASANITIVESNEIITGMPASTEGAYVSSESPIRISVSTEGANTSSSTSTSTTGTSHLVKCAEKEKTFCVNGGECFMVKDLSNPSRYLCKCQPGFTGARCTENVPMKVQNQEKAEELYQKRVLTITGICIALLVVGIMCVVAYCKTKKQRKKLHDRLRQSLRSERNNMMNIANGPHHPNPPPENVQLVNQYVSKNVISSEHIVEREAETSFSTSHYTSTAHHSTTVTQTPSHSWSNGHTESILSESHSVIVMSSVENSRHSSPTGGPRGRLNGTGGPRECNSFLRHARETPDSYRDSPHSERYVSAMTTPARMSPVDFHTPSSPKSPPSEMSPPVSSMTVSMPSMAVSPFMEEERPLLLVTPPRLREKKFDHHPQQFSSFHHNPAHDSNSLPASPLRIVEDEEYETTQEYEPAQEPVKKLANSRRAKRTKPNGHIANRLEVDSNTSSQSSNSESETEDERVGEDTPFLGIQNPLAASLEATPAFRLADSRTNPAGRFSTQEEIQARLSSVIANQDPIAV

Row | SMILES | composite z-score [1] | composite z-score [2] | composite z-score [3] | composite z-score [4] | composite z-score [5] | composite z-score [6] | composite z-score [7] | z-score [8] | composite z-score [9] | composite z-score [10] | composite z-score [11] | z-score [12] | z-score [13] | z-score [14] | composite z-score [15] | z-score [16] | composite z-score [17] | composite z-score [18] | composite z-score [19] | composite z-score [20]
1 | COC1(C)CN(Cc2ccccc2Br)[C@H](/C=C/c2ccccc2)[C@H](Cc2ccccc2)O1 (stereo not given in full) | -0.366 | 0.115 | -0.194 | -0.0452 | -0.669 | -0.435 | -0.426 | -0.916 (inactive) | -0.317 | 0.0373 | -0.355 | -0.0969 (inactive) | 0.239 (inactive) | 0.243 (inactive) | -0.92 | 1.07 (inactive) | -0.231 | -0.391 | -0.789 | -0.159
2 | Cc1ccc(F)cc1S(=O)(=O)N[C@@H]1CCN(Cc2ccc(OC(C)C)cc2)C1 | -0.0929 | 0.571 | -0.115 | -0.209 | -0.863 | -0.136 | 0.288 | -1.22 (inactive) | -0.192 | -0.257 | -0.43 | -1.01 (inactive) | -14.4 (active) | -0.839 (inactive) | -0.526 | -19.6 (active) | -0.218 | 0.313 | -0.877 | -0.273
3 | O=C1O[C@@H](c2ccccc2)[C@@H](c2ccccc2)N2[C@@H](c3ccccc3OCCO)[C@]3(C(=O)Nc4ccc(C#CCCO)cc43)[C@@H](C(=O)Nc3nc4ccccc4s3)[C@H]12 | -0.0348 | 0.74 | -0.0165 | 1.07 | 1.36 | 1.5 | 1.3 | -2.4 (inactive) | 0.73 | 0.28 | 1.55 | 1.49 (inactive) | -0.487 (inactive) | 3.2 (inactive) | 2.64 | 1.59 (inactive) | 0.259 | 0.448 | 1.05 | 0.131
4 | COc1cc(CO)cc(I)c1O[C@H]1C=C(C(=O)NCCO)C[C@@H](NCc2ccccc2F)[C@@H]1O | -0.267 | 0.644 | 0.0232 | 1.17 | 0.161 | 0.321 | 0.989 | -1.05 (inactive) | 0.0915 | -0.0645 | 1.13 | 2.24 (inactive) | -3.89 (inactive) | 0.519 (inactive) | 0.491 | 1.77 (inactive) | -0.0943 | 1.05 | 0.75 | -0.151
5 | COc1ccc([Si](C)(C)[C@H]2[C@H](CCn3cc([C@H](O)c4ccccc4)nn3)O[C@@]3(C(=O)N(Cc4ccc(N5CCC5=O)cc4)c4ccccc43)[C@@H]2C)cc1 | -0.179 | 1.16 | -0.116 | 0.368 | 0.176 | 0.635 | 0.636 | -2.36 (inactive) | 0.247 | -0.0237 | 1.57 | -0.509 (inactive) | 0.158 (inactive) | 2.14 (inactive) | 0.588 | 1.15 (inactive) | -0.184 | 1.05 | 0.698 | -0.0953
